Measured values reported in publication PMC13494018.
Unmarked numbers belong to inactive results. The rule behind the calls is not given here.

Molecular target: CD276, Q5ZPR3
Sequence (Q5ZPR3 whole entry): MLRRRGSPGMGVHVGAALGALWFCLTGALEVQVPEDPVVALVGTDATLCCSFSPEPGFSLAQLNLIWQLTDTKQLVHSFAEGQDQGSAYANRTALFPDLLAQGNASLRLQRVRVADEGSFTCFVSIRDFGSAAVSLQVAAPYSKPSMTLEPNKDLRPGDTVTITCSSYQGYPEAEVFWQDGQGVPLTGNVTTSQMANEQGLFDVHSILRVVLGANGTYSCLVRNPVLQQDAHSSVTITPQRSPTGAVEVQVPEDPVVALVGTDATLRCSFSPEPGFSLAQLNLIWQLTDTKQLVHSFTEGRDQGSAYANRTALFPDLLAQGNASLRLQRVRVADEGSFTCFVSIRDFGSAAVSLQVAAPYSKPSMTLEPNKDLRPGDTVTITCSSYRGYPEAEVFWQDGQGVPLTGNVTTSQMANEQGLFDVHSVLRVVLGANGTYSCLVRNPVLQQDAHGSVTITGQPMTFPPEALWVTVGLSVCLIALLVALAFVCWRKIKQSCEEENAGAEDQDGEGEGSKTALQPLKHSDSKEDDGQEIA

B1: d6r1_design_ppi_82_dldesign_0_cycle1_af2pred (protein)
chain: AAATQQQLTQAVRDALLARVAAVAADPSQAELLRRVTRSAVLMMGALEGLEGARAFAERAIAAAAAVGPEAAAAVREGAREGLEEYAA
binding in a display sort: not found

B2: d6r1_design_ppi_229_dldesign_0_cycle0_af2pred (protein)
chain: EEARELARRTAEEAEELIKKALPEEDRELAELAGDLVRAGAEAATTNPAQGRAAFRTAAGILRSAGAEEAAEEVERRMEEMLRRIA
binding in a display sort: not found

B3: d6r1_design_ppi_251_dldesign_0_cycle0_af2pred (protein)
chain: DAARALLLRTAENAAQMLRLLGVDEATAEAVLARLTAAAAAGPAAFAAAARAAAAELEAQPSLNARTAGAALRTAAATAEAEIAAL
binding in a display sort: not found

B4: d6r1_design_ppi_11_dldesign_0_cycle1_af2pred (protein)
chain: EMEKAQKELLEAANKAMTTLFKAAAAASAKGDNATAGQLVEAAGEVSKLAKEAVKKSPEAMKEAAKKLKEAAAAGAKLGAA
binding in a display sort: not found

B5: d6r1_design_ppi_2_dldesign_0_cycle1_af2pred (protein)
chain: AEAKKKAIEDAEGAAEAAKKFLDLFKEAFPEAKETIAALQAKVEAAKKAAEKARKEGADVATAQAVLDQARAVQVDIINALNEATRS
binding in a display sort: not found

B6: d6r1_design_ppi_203_dldesign_0_cycle1_af2pred (protein)
chain: AQEQVVKEAQQLLLAASQAISKALVRAAQGTLQQADIEAAQKLIEAAAKAAEKAPPEAKARLNKGVEGLKELLEGALQTAKLAK
binding in a display sort: not found

B7: d6r1_design_ppi_222_dldesign_0_cycle1_af2pred (protein)
chain: SAEAAALKEEAEKLGKEALAAAEELKKVDPEKGERLKSQIKGLELQAISSYDLAAVNPAALATAKKAREQLEKLGREAKEAV
binding in a display sort: not found

B8: d6r1_design_ppi_62_dldesign_0_cycle0_af2pred (protein)
chain: VEEARALAESAEQAAEAGSYLLAALNLERAVRLAEELARRGEGLEEVRRIAERVAEVAKRVAESPEVRERAEEILRRAKRIIEEI
binding in a display sort: not found

B9: d6r1_design_ppi_138_dldesign_0_cycle1_af2pred (protein)
chain: GKKKEEAEKLIKEAKEVKEKAEEAAKLAKELGNEEAAKAAQKAIEEAEKAIEAAKEGKLEEARLHLAKAKGYLLRAQGLIANKLAAA
binding in a display sort: not found

B10: d6r1_design_ppi_13_dldesign_0_cycle1_af2pred (protein)
chain: AAEAKAAEKAARAELAKLRAVAAANPVHGGEILLAVARAAAEVNRLIAKGLAGTPEEAKAAAEAAKAAVAKARAEAAALA
binding in a display sort: not found

B11: d6r1_design_ppi_232_dldesign_0_cycle0_af2pred (protein)
chain: AEEFAEEAKKELEEIEKMIKEGEARADGEQIAVEAIEKAGEALKKAKEFKKKDPKVGEEAAKEFLKAINEATKAANAKAAAA
binding in a display sort: not found

B12: d6r1_design_ppi_270_dldesign_0_cycle1_af2pred (protein)
chain: EEEKREAAREITERAIEEIRAAAERAAAAGQPGAGVEAGMKIGAEAVRRVREKGTEELAEEAARRMNAALAEAIRAAMALAR
binding in a display sort: not found

B13: d6r1_design_ppi_3_dldesign_0_cycle0_af2pred (protein)
chain: EEELARAAEAARRQAEVAEALAEQAAAADPANQPLADEARRLAERARELAERGATVEEIREALLEVSRAAARAAAALNAAVAA
binding in a display sort: not found

B14: d6r1_design_ppi_51_dldesign_0_cycle0_af2pred (protein)
chain: ALAEAQKQLAQARALVLGAEAAVEHAERSSPEEGRRALAAARDLIAQAKEKAKAAAKHPETKAEAEKLLKEAEKLEARAAAVEAAL
binding in a display sort: not found

B15: d6r1_design_ppi_198_dldesign_0_cycle1_af2pred (protein)
chain: GEAEKVEKAKEKAAEKINEALALASKGAIEGDVEKVKEAKEILKEAVKEAKAVSPEAAKYAEELAKKAEEIIEAMEKSAKAAA
binding in a display sort: not found

B16: d6r1_design_ppi_197_dldesign_0_cycle0_af2pred (protein)
chain: AAELAALEAEFRDQLEVARQAARFSPASAAAFLAGVAASLRRRLPPALGAAFAARADAAAAAARLLGEDPAAGEALFAAVLA
binding in a display sort: not found

B17: d6r1_design_ppi_243_dldesign_0_cycle1_af2pred (protein)
chain: AEAVARAARDARAQIELAEALLKQGLAAAKTDPAQALLAYNAALAAARSAVRIAARAPEVLEEARAALAAVEAAKAKVQAQAA
binding in a display sort: not found

B18: d6r1_design_ppi_30_dldesign_0_cycle0_af2pred (protein)
chain: EKEEIIKKAKELKEQAEKVLAEDVSPLAKKVAEQAIKHAEKAIEAAKAGDLEEAKAHLSSAEAFVLGLTR
binding in a display sort: not found

B19: d6r1_design_ppi_239_dldesign_0_cycle1_af2pred (protein)
chain: DKAVLEEAEKVFKEALAVAEEIVAEGAKNPAYAAFAKAFAKQLKAQLAEAKKLTPEEALKAAKKLLDAAKQALKLVSE
binding in a display sort: not found
